Screening data as filed in PubChem.
A selection: hits, their analogues and other compounds. The true share with any hit is near 3.4%.
PAFAH1B3 FP inh = inhibitors of human PAFAH1B3; Q15102; recombinant PAFAH1B3, FP-rhodamine probe, fluorescence polarization; inhibition, % at 3.39 µM; 340,000 tested, 0.28% active;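 active = inhibition above the screen-wide average of all tested compounds plus 3 SD, cut at about 25% in these data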;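 note: 0% = enzyme with DMSO only and 100% = wells lacking PAFAH1B3 protein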
PP5 inh = inhibitors of human protein phosphatase 5 (PP5); AID 1987; P53041; inhibition, % at 6.7 µM; purified PP5c, OMFP substrate fluorescence; 320,000 tested, 0.18% active;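 active = inhibition above the campaign's mean inhibition across all tested compounds plus 3 SD, cut at about 9.5% in these data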;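 note: 0% = DMSO only and 100% = 100 µM cantharidin control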
PP1 counter = PP1-alpha (human) inhibition in PP5 counter-screen; inhibition, % at 6.7 µM; 320,000 tested, 0.9% active; AID 2235; P62136; purified PP1alpha, OMFP fluorescence;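 active = inhibition above the mean inhibition of all tested compounds plus 3 SD, computed separately for each screening campaign, cut at about 15% in these data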
PAFAH2 FP inh = inhibitors of human PAFAH2. recombinant PAFAH2, FP-rhodamine activity probe, fluorescence polarization. inhibition, % at 3.39 µM. 340,000 tested, 0.99% active. AID 492956;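 active = inhibition above the mean over all tested compounds plus 3 SD, cut at about 30% in these data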;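 note: inhibitors block probe labeling of enzyme so polarization drops; 0% = enzyme with DMSO and 100% = wells lacking PAFAH2 protein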
PAFAH1B2 FP inh = inhibitors of human PAFAH1B2. P68402. recombinant PAFAH1B2, FP-rhodamine activity probe, fluorescence polarization. inhibition, % at 3.39 µM. 340,000 tested, 1.2% active;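 active = inhibition above the mean of all tested compounds plus 3 SD, cut at about 24% in these data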;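 note: 0% = enzyme with DMSO and 100% = wells lacking PAFAH1B2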
pPAFAH inh = inhibitors of human plasma PAF acetylhydrolase (pPAFAH). Q13093. recombinant pPAFAH, FP-rhodamine probe fluorescence polarization. inhibition, % at 3.39 µM. 330,000 tested, 1.5% active. AID 463082;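 active = inhibition above the mean inhibition across the screen plus 3 SD, cut at about 25% in these data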;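 note: inhibitors block binding of the rhodamine activity-based probe so polarization drops; 0% = enzyme with DMSO and 100% = wells lacking pPAFAH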
Target sequence (Q13093 whole entry, looked up): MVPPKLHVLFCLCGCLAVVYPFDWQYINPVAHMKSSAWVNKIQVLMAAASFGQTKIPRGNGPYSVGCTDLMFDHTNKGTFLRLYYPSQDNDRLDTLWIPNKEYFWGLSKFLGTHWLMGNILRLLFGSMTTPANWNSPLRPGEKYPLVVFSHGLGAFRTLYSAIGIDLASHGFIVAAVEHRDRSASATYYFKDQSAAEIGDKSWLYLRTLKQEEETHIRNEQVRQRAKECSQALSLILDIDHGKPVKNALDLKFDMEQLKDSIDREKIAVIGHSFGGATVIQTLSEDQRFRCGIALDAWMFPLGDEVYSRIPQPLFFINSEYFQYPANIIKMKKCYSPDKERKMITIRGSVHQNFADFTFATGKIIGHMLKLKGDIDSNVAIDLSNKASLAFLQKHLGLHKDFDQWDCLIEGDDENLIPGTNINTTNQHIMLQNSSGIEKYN
pPAFAH FP conf = confirmation of human plasma PAF acetylhydrolase (pPAFAH) inhibitors. shares compounds with pPAFAH inh. recombinant pPAFAH, FP-Rh probe fluorescence polarization. inhibition, % at 3.39 µM. 2,300 tested, 72% active. AID 463230;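 active = mean inhibition of the triplicate above the hit cutoff set for the earlier primary screen, cut at about 25% in these data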;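 note: 0% = enzyme with DMSO and 100% = wells lacking pPAFAH enzyme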
* = called active by the depositor; . = no result shown.

SMILES	PAFAH1B3 FP inh	PP5 inh	PP1 counter	PAFAH2 FP inh	PAFAH1B2 FP inh	pPAFAH inh	pPAFAH FP conf
COC(=O)c1cccc(Oc2nc3c(c(=O)n(C)c(=O)n3C)n2C(C)C)c1	-4	1	-7	2	7	-8	.
Cc1cc(C(=O)N/N=C2\CC(=O)CC(C)(C)C2)c(C)n1-c1ccccc1	-9	2	-2	11	6	37*	34*
NC(=O)c1ccccc1NC(=O)c1ccccc1S(=O)(=O)c1ccccc1[N+](=O)[O-]	4	0	2	3	0	-4	.
CCOC(=O)Nc1cc(C(=O)OC)cc(C(=O)OC)c1	9	3	3	-6	4	4	.
CCc1c(C)sc(NC(=O)CC#N)c1C#N	8	-1	4	20	9	35*	15
COc1ccc(S(=O)(=O)N2CCC(C(=O)N3CCCC3)CC2)cc1Cl	-1	2	0	3	2	2	.
COc1cc2cc3c(N)c(C(=O)Nc4sc(C)c(C)c4C#N)sc3nc2cc1OC	14	0	12	23	7	52*	14
O=S(=O)(Nc1nc(-c2sccc2Cl)cs1)c1cc(Cl)ccc1Cl	0	2	19*	42*	4	47*	51*
COc1ccc(NC(=O)c2cc3c(-c4ccc(OC)c(OC)c4)nn(C)c3s2)cc1OC	14	4	-1	18	4	46*	43*
Cc1ccc(S(=O)(=O)C(CCC(=O)N2CCOCC2)S(=O)(=O)c2ccc(C)cc2)cc1	2	0	-3	3	6	3	.
Cc1sc2nc(SCc3nc(-c4cccs4)no3)n(-c3ccccc3)c(=O)c2c1C	-6	1	-2	7	-5	6	.
CC(NCC(=O)NC(=O)NC1CCCC1)c1ccc(Cl)cc1Cl (stereo not drawn)	10	3	1	11	8	58*	3
O=C1NN(c2ccccc2)C(=O)/C1=C/c1ccc(Sc2cccc3ccccc23)o1	9	1	9	21	7	43*	36*
CC(Oc1ccccc1F)C(=O)NNC(=O)CCNC(=O)c1ccccc1Cl (stereo not drawn)	3	3	-5	-1	4	54*	-1
O=S(=O)(Nc1ccc(O)c(Sc2nc3ccccc3s2)c1)c1ccc(F)cc1	-8	4	4	-3	14	52*	40*
COc1ccc(C(=O)Cc2nnc(C)s2)c(OC)c1	4	0	1	1	1	3	.
CC1(C)CC(=O)C=C(C(=O)NC2CCCc3c2cnn3-c2cc(F)cc(F)c2)O1 (stereo not drawn)	-4	-1	-2	-7	3	0	.
COC(=O)/C(C#N)=C/c1c(N2CCN(C)CC2)nc2ccccn2c1=O	7	1	1	4	5	-1	.
NC(=O)c1ccc(C(F)(F)F)n(Cc2ccc(F)c(F)c2)c1=O	12	4	3	-2	4	3	.
Cc1cc(C(=O)N/N=C2\CC(=O)CC(C)(C)C2)c(C)n1-c1ccc(F)cc1	1	0	5	19	3	41*	64*
O=C(N/N=C/c1ccc([N+](=O)[O-])o1)c1ccc(NS(=O)(=O)c2cccs2)cc1	18	2	-1	14	3	39*	12
CC(N=Cc1cccc(O)c1O)c1ccccc1 (stereo not drawn)	24	1	11	26	17	66*	17
COc1cc(C(=O)NCCC(=O)NC2CCCCC2)cc(OC)c1OC	0	2	2	13	2	47*	3
CCOCCn1c(=O)c2c(nc3n2CCCN3Cc2ccccc2)n(C)c1=O	1	1	-1	1	2	42*	3
O=C1CSC(=S)N1/N=C/c1ccc(O)c(O)c1O	19	0	15	36*	7	67*	64*
Cc1ccc(Nc2ccc(C(N)=O)cc2[N+](=O)[O-])cc1C	4	2	2	-11	-6	17	.
CCC(C)N(C(=O)C(F)(F)F)C(C(=O)NC1CCCCC1)c1ccncc1 (stereo not drawn)	0	2	-3	7	5	-5	.
